Screening results from PubChem.
VP16 counter: VP16 counterscreen qHTS for inhibitors of ROR gamma transcriptional activity. 3.5% of 310,000 active. Drosophila S2 Gal4-VP16 UAS-luciferase, luminescence, 20 h. Potency, µM (top dose mostly 53.6 µM), without a hit: top-dose activity, negative = inhibition, hits mostly inhibitors. AID 2546, 2010;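 further: Gal4-VP16 expression switched on by copper sulfate through the metallothionein promoter; on the % scale 0 is the no-effect control and ±100 the full control effect; nearly all actives have a fitted effect of over 50% in size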
RORg inh: qHTS for inhibitors of ROR gamma transcriptional activity; Potency, µM (highest dose often 53.6 µM), inactives show top-dose activity change, negative = inhibition, hits mostly inhibitors; Drosophila S2 Gal4-RORgamma UAS-luciferase reporter, 20 h; Nuclear receptor ROR-gamma (Mus musculus), P51450; 5.4% of 310,000 active; AID 2551, 2010; further: on the % scale 0 is the no-effect control and ±100 the full control effect; nearly all actives have a fitted effect of over 60% in size
Target sequence (P51450 whole entry, looked up, the tested form may be a part): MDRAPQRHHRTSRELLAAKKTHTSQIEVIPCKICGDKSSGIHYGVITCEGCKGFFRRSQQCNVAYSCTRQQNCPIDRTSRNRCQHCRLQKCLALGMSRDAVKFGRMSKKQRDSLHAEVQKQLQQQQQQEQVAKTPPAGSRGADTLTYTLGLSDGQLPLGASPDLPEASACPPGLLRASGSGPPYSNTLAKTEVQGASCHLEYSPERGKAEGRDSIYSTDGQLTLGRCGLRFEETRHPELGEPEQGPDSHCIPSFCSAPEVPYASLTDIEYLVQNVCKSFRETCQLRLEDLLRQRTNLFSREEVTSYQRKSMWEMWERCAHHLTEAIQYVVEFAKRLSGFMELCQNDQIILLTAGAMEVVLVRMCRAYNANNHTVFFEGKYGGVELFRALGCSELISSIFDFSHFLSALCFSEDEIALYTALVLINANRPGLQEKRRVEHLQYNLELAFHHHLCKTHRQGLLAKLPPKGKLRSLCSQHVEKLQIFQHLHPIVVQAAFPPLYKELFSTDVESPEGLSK
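ROR gamma transcriptional activity was tracked as Gal4-UAS luciferase output in stably transfected Drosophila Schneider cells, with compound added 1 hr before 700 uM copper sulfate induction and a 20 hr ambient-temperature incubation.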
ATXN viability: Viability Counterscreen for Primary qHTS for Inhibitors of ATXN expression. Potency, µM (titrated, usually from 56.7 µM), most hits filed as cytotoxic. S2 cells (HEK-293 line with an ATXN2-luciferase reporter) viability, CellTiter-Fluor protease fluorescence, 24 h. 0.49% of 400,000 active; further: nearly all actives have a fitted effect of over 40% in size
HepG2 tox: qHTS for Inhibitors of TGF-b: Cytotox Counterscreen; HepG2 CAGA-GFP viability, ATP luminescence, 18 h; Potency, µM (series often up to 46.1 µM), inactives show top-dose activity change, negative = cytotoxicity, hits mostly cytotoxic; 0.76% of 410,000 active
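HepG2 CAGA-GFP cells (1000/well, DMEM with 1% FBS) received compound, then TGF-beta at 500 pg/mL final, and were incubated 18 hours at 37 degrees C. Viability was read by CellTiter-Glo luminescence. Media-only wells were set as complete cell-killing and DMSO as no toxicity.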
TGFb SMAD3 inh: qHTS for Inhibitors of TGF-b; HepG2 CAGA-GFP TGF-b/SMAD3 reporter, GFP fluorescence, 18 h; TGF-beta stimulated, 500 pg/mL final; Potency, µM (top dose mostly 46.1 µM), inactives show top-dose activity, negative = inhibition, most hits filed as inhibitors; 1.2% of 410,000 active; AID 588855, 2011; further: on the % scale 0 is the no-effect control and ±100 the full control effect; nearly all actives have a fitted effect of over 65% in size
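First, reporter cells (HEPG2 CAGA-GFP) rested 2 h at 37 degrees C. Next, compounds were pinned in and TGF-beta added to 500 pg/mL final. After 18 h, GFP was imaged per cell and summed per well.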
ATXN2 expr inh: Primary qHTS for Inhibitors of ATXN expression; HEK-293 ATXN2-luciferase reporter, luminescence, 24 h; AID 1745845, 2022; Potency, µM (titrated, usually from 57 µM), for inactives: at the top dose activity change, negative = inhibition, usual class: inhibitors; 0.72% of 360,000 active; further: on the % scale 0 is the no-effect control and ±100 the full control effect; nearly all actives have a fitted effect of over 55% in size
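qHTS (up to 57 uM final) was run with 24 h compound exposure of reporter cells at 37 °C. Each well was multiplexed: SteadyGlo luminescence measured ATXN2-luciferase expression after a fluorogenic Gly-Phe-AFC viability readout (25 uM final).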
An asterisk follows results filed as active; i = inactive; ? = inconclusive; nt = no result given; [ ] = dose if it differs, or a comment. Shown are actives, neighbours in structure and some others; about 6.3% of the full set was active somewhere. The call rests on the fitted dose curve; in most records, active means well fitted curve in the direction sought with a large enough effect; inconclusive means small, poorly fitted or top-dose-only effect, or another doubt; inactive means no such curve, though single readings can be large; an effect the other way counts as inactive or inconclusive. Potency means the concentration at half of the fitted maximal effect.

SMILES	VP16 counter	RORg inh	ATXN viability	HepG2 tox	TGFb SMAD3 inh	ATXN2 expr inh
COc1cccc(C(C)NC(=S)NCc2ccc(Cl)cc2)c1 (centres undefined)	?	6.3µM*	i	5%	25%	-14%
CCOc1ccc(NC(c2ccc(Cl)cc2)c2nnc(-c3cccc(F)c3)o2)cc1 (centres undefined)	nt	nt	i	2%	17%	7%
COc1ccccc1-c1cc(-c2cc(Cl)ccc2O)n[nH]1	-22%	-45%[10 µM]	i	-2%	7%	18%
O=C1CC[C@@H](C(=O)N[C@@H](Cc2cnc[nH]2)C(=O)N[C@@H](Cc2c[nH]c3ccccc23)C(=O)N[C@@H](CO)C(=O)N[C@@H](Cc2ccc(O)cc2)C(=O)O)N1	-5%	-13%	nt	nt	nt	nt
Cc1cccc(CNC(=O)c2cnn(-c3ncc4c(n3)-c3ccccc3CC4)c2C2CC2)n1	nt	nt	i	nt	nt	nt
CC(C)(C)C(=O)/C(=C\c1ccc([N+](=O)[O-])cc1)n1cncn1	4.5µM*	2.2µM*	nt	nt	nt	nt
COc1ccc(CCN(Cc2ccccn2)C(=S)Nc2ccccc2Cl)cc1OC	?	10µM*	i	13%	-19%	-11%
Oc1cccc(-c2c3nc(c(-c4cccc(O)c4)c4ccc([nH]4)c(-c4cccc(O)c4)c4nc(c(-c5cccc(O)c5)c5ccc2[nH]5)CC4)C=C3)c1	nt	nt	7.1µM*	nt	nt	-1%
CCc1ccccc1NC(=S)N1CCN(c2cccc(OC)c2)CC1	?	10µM*	?	-1%	1%	-5%
Cc1cc(C)n(S(=O)(=O)/C=C/c2ccccc2)n1	-1%	16µM*	i	3%	7%	-1%
COc1ccc(Cl)cc1NC(=O)NCc1ccco1	4%	31%	i	-9%	?	nt
Cc1nc(NC2=NCN(CCCN3CCOCC3)CN2)nc2c(C)cccc12	1%	-38%	?	-25%	16µM*	?
COc1cc(OC)cc(C(=O)NCC(=O)OCC(=O)/C=C2/N(C)c3ccccc3C2(C)C)c1	18µM*	-12%	?	-43%	-14%	-23%
Cc1cc(C)nc(SCCN(C)C)n1	6%	-11%	i	5%	-1%	13%
CCOc1ccccc1C(O)C1=CC(=O)c2ccccc2C1=O (centres undefined)	nt	nt	i	-26%	5%	1%
c1csc(CNc2ccnc(-c3ccoc3)n2)c1	12%	?	nt	nt	nt	nt
FC(F)(F)c1cnc(-c2cnc(-c3ccccn3)nc2)c(Cl)c1	-11%	5.6µM*	i	-16%	?	-22%
Fc1ccccc1-c1n[nH]c(=S)n1C1CC1	?	10µM*	nt	nt	nt	nt
c1ccc(COc2ncnc3c2ncn3CCCNC2CCN(Cc3ccccc3)CC2)cc1	nt	nt	nt	16µM*	14µM*	25µM*
Cn1/c(=N/N=C/c2ccc(N3CCOCC3)cc2)sc2ccccc21	?	?	i	-6%	5%	17%
C=CCn1c(-c2c[nH]c3ccccc23)n[nH]c1=S	?	3%[10 µM]	i	4%	1%	2%
CC(C)CC(c1nnnn1Cc1cccs1)N1CCN(c2nc3ccccc3s2)CC1 (centres undefined)	0%	10µM*	i	2%	1%	-17%
Cc1cc(C(=O)N/N=C/C(Cl)=C/c2ccccc2)c(C)o1	13µM*	-11%	i	-19%	5%	0%
Cc1c(Cl)cccc1NC(CC(=O)c1ccccc1)C(=O)OCC(=O)c1cccs1 (centres undefined)	7.9µM*	11µM*	i	1%	19%	12%
COc1ccccc1C(CCNCc1ccccc1)c1ccc(OC(C)C)cc1 (centres undefined)	-19%	?	?	13µM*	?	28µM*
SMILES	VP16 counter	RORg inh	ATXN viability	HepG2 tox	TGFb SMAD3 inh	ATXN2 expr inh
CCOC(=O)/C=C1\CN(Cc2cc(OC)c(OC)c(OC)c2)S(=O)(=O)c2ccccc21	?	?	i	-18%	-25%	-19%
COc1cc2c(cc1OC)C(C)N(C(=O)c1cccs1)CC2 (centres undefined)	-19%[10 µM]	-16%	i	3%	-8%	7%
CCOC1(OCC)C(c2ccc(Cl)cc2)C(C#N)(C#N)C1(OCC)OCC (centres undefined)	-63%	13µM*	?	-39%	?	?
CCn1cc(C(=O)N2CCCC2)c(=O)c2cc(S(=O)(=O)N3CCC(C)CC3)ccc21	-1%	2%	i	14%	5%	7%
NS(=O)(=O)c1ccc(N=Nc2ccc(O)c3ncccc23)cc1	?	-34%	10µM*	6.3µM*	8.9µM*	nt
COc1ccc2c(c1)-c1nc(NC(=O)c3ccco3)sc1CC2	-2%	-17%	i	3%	?	38%
COc1ccc(-c2c(-c3ccc(OCC(=O)NN)cc3O)n[nH]c2C)cc1OC	2%	-27%	i	-4%	0%	15%
COC(=O)c1sc(=S)sc1C(=O)OC	?	14µM*	i	-60%	?	0%
OC(c1ccccc1)(c1nc(-c2ccc(Cl)cc2)cs1)C(F)(F)F (centres undefined)	nt	nt	?	16µM*	?	-2%
CC(=O)c1ccccc1-c1ccc2c(c1)CC(CNC(=O)c1ccnc(Cl)c1)O2 (centres undefined)	nt	nt	i	nt	nt	nt
COc1cccc(/C=C/c2cnc3ccccc3n2)c1OC	nt	nt	nt	-26%	10%	nt
CC1CCN(c2ccc(NC(=S)NC(=O)c3ccco3)cc2)CC1	7.1µM*	3.2µM*	i	3%	-8%	16%
CCOC(=O)c1c(N2C(=O)C3C4C=CC(O4)C3C2=O)sc2c1CCCC2 (centres undefined)	18µM*	?	?	4%	5%	?
COc1cc(CNCc2cc3cc(C)ccc3nc2-c2ccc(F)cc2)cc(OC)c1OC	nt	nt	i	nt	nt	nt
CC(C)Nc1oc(-c2ccccc2)nc1-c1cccc2ccccc12	4%	0%	nt	nt	nt	nt
Clc1cccc(CSc2nccn2-c2ccccc2)c1	-4%	5µM*	i	-3%	?	5%
COc1ccc(CN(C)C[C@@H]2OCCCC[C@H](C)Oc3ccc(NC(=O)Cc4ccccc4)cc3C(=O)N([C@@H](C)CO)C[C@@H]2C)cc1	nt	nt	?	8%	4%	3%
CCOC(=O)c1c(C)[nH]c(C(=O)OCC(=O)Nc2sccc2C(N)=O)c1C	nt	nt	13µM*	-39%	-13%	?
CC(=O)Nc1ccc(S(=O)(=O)N2CCN(C(=O)c3ncoc3-c3cccc(F)c3)CC2)cc1	9%	20%	i	-6%	-17%	-14%
